Test results taken from PubChem BioAssay (NCATS).
Unmarked numbers belong to inactive results. Results filed as inconclusive are left out. A call without a number means that no potency is given here. Activity calls are given as the source filed them. Calls come from the whole dose curve; as a rule, active = well fitted curve in the direction sought with a large enough effect; inconclusive = small, poorly fitted or top-dose-only effect, or another doubt; inactive = no such curve, though single readings can be large; an effect the other way counts as inactive or inconclusive.

How the values were obtained:
[1] = HPAF-II 24hr Apoptosis Induction qHTS against the NCATS CANVASS Library (AID 1347356)
How it was run: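 HPAF-II cells (500/well) exposed to compounds in 11-point series for 24 h at 37 degrees C; caspase-3/7 activity read by Caspase-Glo luminescence after 15 min at room temperature. Doxorubicin titration as control.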

[2] = HEK293 24hr Apoptosis Induction qHTS against the NCATS CANVASS Library (AID 1347359)
How it was run: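 HEK293 cells, 500 per well, exposed to an 11-point compound series for 24 hours at 37 degrees C. Caspase 3/7 activity read by Caspase-Glo luminescence (DEVD substrate) after 15 min at room temperature.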

[3] = HPAF-II 18hr Apoptosis Induction qHTS against the NCATS CANVASS Library (AID 1347360)
How it was run: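 Seed HPAF-II cells at 500/well in DMEM + 10% FBS, pin-transfer compounds, incubate 18 hours at 37 degrees C/5% CO2, add Caspase-Glo 3/7 reagent, wait 15 min, read luminescence.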

[4] = tested on: NAD(P)H diaphorase (Clostridium kluyveri); test: Diaphorse counterscreen qHTS: Assay Interference Panel against the NCATS CANVASS Library (AID 1347362)
How it was run: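 Clostridium kluyveri diaphorase in PBS + 0.01% Tween-20 preincubated 15 min with compounds. Resazurin and NADH then added for 5 min at room temperature in the dark; resorufin fluorescence read (ex 525, em 598).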

[5] = qHTS for ATAD5 Agonist screened against the NCATS CANVASS Library (AID 1347367);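 note: luciferase reporter driven by ATAD5 which rises upon DNA damage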
How it was run: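 HEK293T-ATAD5 luc reporter; 2000 cells/well; 5hr settle; cpd 11-pt qHTS; 16hr 37C 5% CO2 dark; viability by CellTiter-Fluor (AFC fluorescence); then luciferase luminescence, 30min RT.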

[6] = G06 Cancer Cell Toxicity qHTS against the NCATS CANVASS Library (AID 1347368); note: nearly all actives have a fitted effect of over 60% in size; note: potency is the fitted concentration of half-maximal effect
How it was run: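 G06 dog glioma cells, 500 per well, exposed 72 hr at 37C, 5% CO2 to compounds in an 11-point series. Cytotoxicity read as ATP content by CellTiterGlo luminescence.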

[7] = qHTS for ATAD5 Antagonist screened against the NCATS CANVASS Library (AID 1347370); note: nearly all actives have a fitted effect of over 65% in size; note: potency is the fitted concentration of half-maximal effect
How it was run: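 HEK293T cells with stably integrated ATAD5-luciferase reporter, 2000/well, 5 h attachment; compounds plus 10 µM 5-fluorouridine, 16 h at 37 °C. Luciferase luminescence read, with CellTiter-Fluor viability read first.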

[8] = J3T Cancer Cell Toxicity qHTS against the NCATS CANVASS Library (AID 1347371); note: potency is the fitted concentration of half-maximal effect
How it was run: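 J3T dog glioma cells, 500 per well, treated 72 h at 37C with compounds (11-point qHTS); viability from ATP content by CellTiterGlo luminescence; bortezomib titration as control.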

[9] = biological target: Nuclear receptor subfamily 1 group I member 3 (Homo sapiens) (UniProt Q14994); test: qHTS for Constitutive Androstane Receptor (CAR) Antagonist screened against the NCATS CANVASS Library (AID 1347372);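 note: cells stimulated with 50 nM CITCO agonist so inhibition reflects antagonism; series mostly up to about 46 µM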
Chain of Nuclear receptor subfamily 1 group I member 3 (Homo sapiens) (Q14994 whole entry, looked up): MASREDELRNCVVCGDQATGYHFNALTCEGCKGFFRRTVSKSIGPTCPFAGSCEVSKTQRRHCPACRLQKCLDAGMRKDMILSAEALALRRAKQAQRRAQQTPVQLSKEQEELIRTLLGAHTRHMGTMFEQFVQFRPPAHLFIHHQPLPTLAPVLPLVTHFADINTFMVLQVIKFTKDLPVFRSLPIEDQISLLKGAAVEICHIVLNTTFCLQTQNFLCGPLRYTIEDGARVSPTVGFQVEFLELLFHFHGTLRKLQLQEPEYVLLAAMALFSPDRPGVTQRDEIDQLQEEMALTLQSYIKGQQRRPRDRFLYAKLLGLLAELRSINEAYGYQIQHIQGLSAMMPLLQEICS
How it was run: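 HepG2 cells stably carrying hCAR and CYP2B6-2.2kb luciferase reporter, 2500 cells/well, compound with 50 nM CITCO agonist for 24hr at 37C. ONE-Glo luminescence measured CAR activity; CellTiter-Fluor read viability.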

[10] = biological target: Nuclear receptor subfamily 1 group I member 3 (Homo sapiens) (UniProt Q14994); test: qHTS for Constitutive Androstane Receptor (CAR) Agonist screened against the NCATS CANVASS Library (AID 1347373);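 note: every well also contained 1.5 µM PK11195 alongside the test compound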
How it was run: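 HepG2 cells stably carrying hCAR and a CYP2B6-2.2kb luciferase reporter, treated 24hr at 37C with compounds plus 1.5uM PK11195; activation by ONE-Glo luminescence, viability by CellTiter-Fluor.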

[11] = qHTS for Hypoxia signaling pathway (HIF-1) agonists against the NCATS CANVASS Library (AID 1347375)
How it was run: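 HRE-bla ME-180 cells (0.5% dialyzed FBS) were pre-incubated 5 hrs at 37C, then exposed to compounds in an 11-point series for 17 hrs. Read-out was CCF4-AM beta-lactamase FRET (460/530 nm emissions), with CellTiter-Glo viability in the same wells.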

[12] = 10-beta competent E. coli microbial cell viability qHTS against the NCATS CANVASS Library (AID 1347376); note: series mostly up to about 46 µM
How it was run: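 10-beta competent E. coli (0.2 OD) were exposed overnight at 37C to compounds in an 11-point series. Viability was read as ATP-dependent BacTiter-Glo luminescence after 20 min at room temperature.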

[13] = qHTS for H2AX Agonists against the NCATS CANVASS Library (AID 1347378);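 note: phospho-H2AX S139 level in CHO-K1 lysates by TR-FRET emission ratio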; note: potency is the fitted concentration of half-maximal effect
How it was run: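 CHO-K1, 1000 cells/well, o/n 37C; cpd several conc, 3 hr 37C, 0.76% DMSO; lyse 30 min RT; cryptate anti-pH2AX(S139) + d2 anti-H2AX, 24 hr RT; HTRF 665/620.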

[14] = Inflammasome Signaling qHTS Counterscreen: IL-1-beta AlphaLISA counterscreen against the NCATS CANVASS Library (AID 1347381);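 note: cell-free check with purified IL-1β in medium and no THP-1 cells; series mostly up to about 57 µM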
How it was run: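 Cell-free interference check: compounds added to medium spiked with 4 pg purified IL-1β. Anti-IL-1β acceptor beads (6 ug/mL) with 0.6 nM biotinylated antibody added for 1 h at RT, then streptavidin donor beads (24 ug/mL) for 30 min in the dark. AlphaLISA read at 680/615 nm.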

[15] = qHTS for Activators of p53 Stress Response Pathway screened against the NCATS CANVASS Library (AID 1347388); note: potency is the fitted concentration of half-maximal effect
How it was run: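 p53RE-bla HCT-116 cells (4000/well) were pre-incubated for 5 h, then treated with compound (11 points) for 16 h at 37C. After 2 h with CCF4, the 460/530 nm ratio gave reporter activation; CellTiter-Glo measured viability.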

[16] = Vero-766 cells viability qHTS against the NCATS CANVASS Library: Counterscreen for Zika virus inhibition assay (AID 1347394); note: nearly all actives have a fitted effect of over 60% in size; note: potency is the fitted concentration of half-maximal effect
How it was run: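 Vero 766, no virus; 1000 cells/well; o/n attach; cpd 11-pt; 72 h, 37C, 5% CO2; CTG luminescence; cell-free media wells = 100% inhibition.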

[17] = Cytotoxicity qHTS for assessment of Hepg2 cells membrane integrity screened against the NCATS CANVASS Library (AID 1347387)
How it was run: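 HepG2 cells (2000/well) attached overnight, then exposed 5 hr at 37C to compounds in an 11-point series (0.59 nM - 46 uM final). LDH release from damaged membranes read fluorometrically (CytoTox-ONE; 560/590 nm) after 10 min at room temperature.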

[18] = Secretion counterscreen for inhibitors of the SERCaMP assay screened against the NCATS CANVASS Library (AID 1347390);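 note: light from luciferase secreted into medium read as a measure of general secretion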; note: potency is the fitted concentration of half-maximal effect
How it was run: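 SH-SY5Y-GLuc STOP cells; 4 h attach; cpds 0.001 - 77 uM (qHTS, 11 pts), 20 h 37C/5% CO2; coelenterazine in glow buffer; luminescence, 5 s exposure.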

[19] = qHTS for activators of dead-cell proteases activity screened against the NCATS CANVASS Library (AID 1347392);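 note: luminescence from protease leaking out of membrane-damaged cells cleaving impermeant substrate; rising signal means more cytotoxicity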
How it was run: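 HepG2 cells, 2000/well, attached 18 h at 37C, then exposed to compounds (11-point qHTS) for 5 h. Dead-cell protease release read as luminescence from cell-impermeant AAF-aminoluciferin substrate after 15 min at room temperature.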

[20] = qHTS assay for small molecule disruptors of mitochondrial membrane potential screened against the NCATS CANVASS Library (AID 1347389); note: series mostly up to about 46 µM; nearly all actives have a fitted effect of over 60% in size
How it was run: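 HepG2 cells (2,000/well) plated overnight, then exposed to compounds in 11-point qHTS series for 1 h at 37C before 30 min Mito-MPS dye; depolarization read as fall in red aggregate (590 nm) to green monomer (535 nm) fluorescence.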

Structure (SMILES)	outcome [1]	Potency [2]	Potency [3]	Potency [4]	Potency [5]	Potency [6]	Potency [7]	Potency [8]	Potency [9]	Potency [10]	outcome [11]	outcome [12]	Potency [13]	outcome [14]	Potency [15]	Potency [16]	outcome [17]	Potency [18]	Potency [19]	Potency [20]
C/C=C/C(=O)C1(O)CC2CC(C(=O)O)CC(C)C2C1C1=C2C(=O)NC(=O)C2=C(CCCCC)C(C)O1 (stereo not drawn)	inactive	inactive	inactive	inactive	inactive	11.8 µM (active)	16.6 µM (active)	20.9 µM (active)	inactive	inactive	inactive	inactive	inactive	inactive	7.41 µM (active)	inactive	–	–	–	–
CCCc1c2c([nH]c(=O)c1C)C(=O)c1[nH]c(=O)c(C)c(CCC)c1C2=O	inactive	inactive	inactive	–	inactive	–	inactive	inactive	–	inactive	inactive	inactive	–	inactive	inactive	inactive	inactive	inactive	inactive	–
CC(C)=CCCC(C)(O)[C@H]1CC=C(C)C(O)C1 (stereo partly drawn)	inactive	inactive	inactive	inactive	inactive	inactive	inactive	inactive	inactive	inactive	inactive	inactive	inactive	inactive	inactive	inactive	inactive	inactive	inactive	inactive
COC(=O)C1=C[C@]23C[C@@H](C)CC[C@@H]2[C@@]2(C)CC[C@@H](C(C)C)[C@@](O)(O3)[C@@H]12	inactive	–	inactive	inactive	inactive	inactive	inactive	inactive	inactive	inactive	inactive	inactive	inactive	inactive	inactive	inactive	inactive	inactive	inactive	inactive
C/C=C1/CN2C3CC1C1C=CC(=O)N4c5ccccc5[C@@]3(C[C@@H]2C2=C[C@H]3C5CC6N(CC[C@@]67c6ccccc6N(C2=O)[C@@H]37)C/C5=C/C)[C@H]14 (stereo partly drawn)	–	–	–	inactive	inactive	7.43 µM (active)	5.24 µM (active)	20.9 µM (active)	–	inactive	inactive	inactive	21.7 µM (active)	inactive	–	–	inactive	34.3 µM (active)	inactive	–
C[C@@H]1CC[C@]2(C(=O)O)CC[C@]3(C)C(=C2[C@H]1C)CC[C@@H]1[C@@]2(C)CC[C@H](O)C(C)(C)[C@@H]2CC[C@]13C	inactive	inactive	inactive	inactive	inactive	inactive	inactive	inactive	inactive	inactive	inactive	inactive	34.4 µM (active)	inactive	inactive	18.6 µM (active)	inactive	inactive	inactive	inactive
